Source: PubChem BioAssay

Key:
[1] = tested on: Human papillomavirus type 1a protein E7 (residues 44-93); assay: HPV1a E7 fragment binders on microarrays, primary screen, biochemical, small-molecule microarray, residues 44-93, 635 nm fluorescence (AID 1108); conditions: small-molecule microarray binding, fluorescence 635 nm; higher = more signal;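 note: E7 fragment applied at 1 µg/mL in TBST for 1 h at 4 C; score combines spot fluorescence with its signal to noise ratio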
[2] = modulators of HCV replicon luciferase signal, primary screen, HCV replication inhibitor project, Huh7 cells, luciferase reporter (AID 1109); conditions: 48 h, higher = more signal;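 note: huh7 hepatoma cells harbouring a luciferase neomycin HCV replicon reporter; luciferase luminescence as measure of HCV replicon replication; test concentration not given here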
[3] = biological target: Left-right determination factor 2 (Homo sapiens) (UniProt O00292); assay: LEFTY2 binders on small-molecule microarrays, primary screen, biochemical, small-molecule microarray, 635 nm fluorescence scan (AID 1110); conditions: LEFTY2 binding, higher = more signal
Chain of Left-right determination factor 2 (Homo sapiens) (O00292 whole entry, looked up): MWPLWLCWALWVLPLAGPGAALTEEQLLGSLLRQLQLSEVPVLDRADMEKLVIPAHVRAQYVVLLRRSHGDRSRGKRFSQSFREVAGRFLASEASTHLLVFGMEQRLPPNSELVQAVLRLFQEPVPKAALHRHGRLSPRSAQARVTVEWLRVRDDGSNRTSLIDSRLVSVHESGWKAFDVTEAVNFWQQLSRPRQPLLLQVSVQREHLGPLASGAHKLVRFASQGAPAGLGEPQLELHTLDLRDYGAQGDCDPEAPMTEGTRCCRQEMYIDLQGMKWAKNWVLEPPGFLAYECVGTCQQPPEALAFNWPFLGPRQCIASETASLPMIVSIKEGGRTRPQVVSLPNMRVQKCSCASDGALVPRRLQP

[4] = biological target: Calmodulin-1 (Homo sapiens) (UniProt P0DP23); assay: CALM1 binders on microarrays, EGTA buffer, profiling panel, biochemical, small-molecule microarray, Cy5-labelled CALM1 (AID 1111); conditions: Cy5-CALM1 binding fluorescence, higher = more signal;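 note: labelled calmodulin applied in Tris saline Tween buffer holding calcium plus EGTA and DTT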
[5] = biological target: Calmodulin-1 (Homo sapiens) (UniProt P0DP23); assay: calcium-bound CALM1 binders on microarrays, profiling panel, artefact control for SMM control-protein annotation, biochemical, small-molecule microarray, Cy5-labelled CALM1, plus calcium (AID 1112); conditions: Cy5-CALM1 binding fluorescence, higher = more signal;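 note: score merges spot fluorescence with signal to noise from triplicate slides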
[6] = small-molecule microarray binders of probe aWnt5a, primary screen, biochemical, biotinylated probe, 635/667 nm fluorescence (AID 1113); conditions: higher = more signal;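 note: score merges 667 nm fluorescence intensity with signal-to-noise per printed feature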
[7] = small-molecule microarray binders of probe aShh, primary screen, biochemical, biotinylated probe, 635/667 nm fluorescence (AID 1114); conditions: higher = more signal;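 note: probe is biotin-labelled aShh protein from a stem cell growth factor screen; measures binding of labelled protein to compounds printed on the slide; score merges feature fluorescence at 667 nm with signal-to-noise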
[8] = small-molecule microarray binders of probe aNog, primary screen, biochemical, biotinylated probe, 635/667 nm fluorescence (AID 1115); conditions: higher = more signal;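 note: probe is biotinylated aNog protein used at 0.15 µg/mL for 1 h at 4 C; z-score combines 667 nm fluorescence of each spot with its signal to noise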
[9] = biological target: Torsin-1A-interacting protein 1 (Homo sapiens) (UniProt Q5JTV8); assay: LAP1 binders from COS7 cell lysate, primary screen, small-molecule microarray, 635/667 nm fluorescence (AID 1116); conditions: COS7-hLAP1 lysate binding, 635 nm fluorescence, higher = more signal
Chain of Torsin-1A-interacting protein 1 (Homo sapiens) (Q5JTV8 whole entry, looked up): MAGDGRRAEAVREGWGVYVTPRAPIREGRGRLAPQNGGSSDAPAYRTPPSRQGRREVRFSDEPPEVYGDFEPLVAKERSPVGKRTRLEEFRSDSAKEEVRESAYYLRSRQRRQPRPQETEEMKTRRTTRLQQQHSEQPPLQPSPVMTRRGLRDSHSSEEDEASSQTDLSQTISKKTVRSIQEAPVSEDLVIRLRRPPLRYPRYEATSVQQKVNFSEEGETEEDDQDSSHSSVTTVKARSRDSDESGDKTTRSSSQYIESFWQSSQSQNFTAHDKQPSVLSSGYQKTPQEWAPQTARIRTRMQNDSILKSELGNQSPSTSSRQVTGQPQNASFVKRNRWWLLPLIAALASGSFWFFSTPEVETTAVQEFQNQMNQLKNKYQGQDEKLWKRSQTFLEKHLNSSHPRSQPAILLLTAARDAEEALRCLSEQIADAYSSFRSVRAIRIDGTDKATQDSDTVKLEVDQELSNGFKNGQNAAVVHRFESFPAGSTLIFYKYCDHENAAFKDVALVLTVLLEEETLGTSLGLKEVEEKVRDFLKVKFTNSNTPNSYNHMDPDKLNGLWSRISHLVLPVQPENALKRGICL

[10] = biological target: Alpha-bungarotoxin (Bungarus multicinctus) (UniProt P60615); assay: alpha-bungarotoxin binders on microarray, profiling panel, artefact control for SMM control protein annotation, biochemical, small-molecule microarray, Alexa647 label, 635/667 nm fluorescence (AID 1117); conditions: alpha-BTX-A647 binding fluorescence, higher = more signal
Chain of Alpha-bungarotoxin (Bungarus multicinctus) (P60615 whole entry, looked up): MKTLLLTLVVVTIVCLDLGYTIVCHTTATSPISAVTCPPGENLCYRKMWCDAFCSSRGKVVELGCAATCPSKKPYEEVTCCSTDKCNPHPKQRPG

SMILES	composite z-score [1]	z-score [2]	composite z-score [3]	composite z-score [4]	composite z-score [5]	composite z-score [6]	composite z-score [7]	composite z-score [8]	composite z-score [9]	composite z-score [10]
C=CCNC(=O)[C@H]1[C@@H]2C(=O)O[C@@H](c3ccccc3)[C@@H](c3ccccc3)N2[C@@H](c2ccccc2OCCO)[C@]12C(=O)N(C(=O)OCCOC)c1ccc(C#CC3=CCCCC3)cc12	1.43	-3.34	0.68	1.63	0.49	0.125	0.0915	1.12	0.794	1.4
COCCOC(=O)N1C(=O)[C@@]2(c3cc(C#Cc4ccc(OC)cc4)ccc31)[C@H](C(=O)N1CCCCCCC1)[C@H]1C(=O)O[C@H](c3ccccc3)[C@H](c3ccccc3)N1[C@@H]2c1ccc(O)cc1	1.36	-0.949	0.505	0.172	0.184	-0.0239	0.603	1.18	0.604	0.723
CCOC(=O)[C@@H]1[C@@H]2C(=O)N(CC)C(=O)[C@@H]2C[C@@H]1Sc1ccccc1	1.35	-1.33	0.0952	0.414	0.163	0.0357	0.131	0.266	0.706	1.27
[N-]=[N+]=Nc1ccccc1C[C@@]1(C(=O)O)N=C(c2ccc(OCCCO)cc2)O[C@@H]1c1ccccc1	1.3	1.34	-0.862	1.73	0.294	-0.0566	0.191	0.905	0.24	1.08
CCCCN1CC=CC23O[C@@H]4C=CCOC(=O)[C@@H]4[C@H]2C(=O)N(C(C)CO)[C@@H]3C1=O (stereo not given in full)	-1.31	-0.748	-1.29	-0.397	0.5	-0.169	-0.209	0.26	-0.194	-0.714
C=CC[C@@]12N=C(c3ccc(OCCCO)cc3)O[C@@H]1c1ccccc1N(CCS(=O)(=O)c1ccccc1)C2=O	1.38	-0.925	0.526	1.69	0.727	-0.0303	0.147	-0.0569	0.676	0.448
[N-]=[N+]=NCc1ccccc1C[C@]1(C(=O)NCC(O)CO)N=C(c2ccc(OCCCO)cc2)O[C@H]1c1ccccc1CN=[N+]=[N-] (stereo not given in full)	1.47	-2.88	-0.353	1.42	0.786	0.115	0.541	0.721	2.41	1.21
[N-]=[N+]=Nc1ccccc1[C@H]1OC(c2ccc(OCCCO)cc2)=N[C@@]1(CCS(=O)(=O)c1ccccc1)C(=O)N1CCCCC1	1.44	-1.05	-0.149	1.48	0.956	-0.0165	0.184	0.0127	1.27	2.21
O=C(CCCCCCC(=O)Nc1ccccc1)N/N=C/c1ccccc1	-0.162	-0.529	0.229	-0.507	-0.491	-0.18	0.0224	-0.216	0.255	-0.454
COCCCNC(=O)[C@@H]1c2ccccc2C(=O)N(Cc2ccccc2C(F)(F)F)[C@H]1c1ccc(CO)cc1	0.367	-0.469	-0.431	-0.119	0.423	-0.152	-0.266	0.265	0.612	-0.295
COC(=O)[C@]1(CCS(=O)(=O)c2ccccc2)N=C(c2ccc(OCCCO)cc2)O[C@@H]1c1ccccc1CN=[N+]=[N-]	1.41	-2.98	0.0011	0.631	-0.48	0.0785	-0.0035	1.02	0.879	0.969
COC(=O)[C@@]1(Cc2ccc(OC)cc2)[C@H]2c3cc(C(=O)N(C)C)n(Cc4ccccc4)c3C[C@H]2CN1C(=O)c1ccccc1	1.34	-1.66	-0.367	1.63	1.03	-0.0681	-0.12	-0.759	-0.681	0.187
C=CCOC(=O)[C@@H]1[C@H]2C(=O)O[C@H](c3ccccc3)[C@H](c3ccccc3)N2[C@H](c2ccc(OCCOC(=O)[C@H]3C[C@H]4C(=O)N[C@@H](CC(C)C)C(=O)N4[C@H]3c3ccc(O)cc3)cc2)[C@@]12C(=O)Nc1ccc(I)cc12	0.719	-0.866	0.808	0.0847	-0.481	-0.0478	0.235	0.135	0.859	2
C=CCN1C(=O)[C@@]2(O[C@@H](CCn3cc([C@H](O)c4ccccc4)nn3)[C@H]([Si](C)(C)c3ccc(OC)cc3)[C@H]2C)c2ccccc21	0.733	-3.04	0.245	0.134	-0.506	0.0973	-0.0769	0.0308	0.676	1.21
NCCCCCNC(=O)[C@@H]1C[C@@H]2C(=O)N[C@@H](CCCCN)C(=O)N2[C@@H]1c1cccc(OCCO)c1	0.309	0.731	0.599	-0.804	-0.262	0.0921	0.241	0.628	1.97	-0.066
COCCOC(=O)N1C(=O)[C@@]2(c3cc(C#CC4(O)CCCCCC4)ccc31)[C@H](c1ccccc1OCCO)N1[C@H](c3ccccc3)[C@H](c3ccccc3)OC(=O)[C@H]1[C@@H]2C(N)=O	-0.389	-3.33	0.844	1.06	0.0078	-0.101	0.337	0.347	0.425	1.72
COc1ccc(CCNC(=O)[C@@]2(Sc3ccc(C)cc3)CC(=O)N(Cc3cc(C(F)(F)F)cc(C(F)(F)F)c3)[C@@H]2c2ccc(CO)cc2I)cc1	1.27	-1.89	-1.07	0.435	-0.45	-0.0869	0.23	-0.0592	0.282	1.73

SMILES	composite z-score [1]	z-score [2]	composite z-score [3]	composite z-score [4]	composite z-score [5]	composite z-score [6]	composite z-score [7]	composite z-score [8]	composite z-score [9]	composite z-score [10]
CC(C)C(=C=CC[C@H](O)c1ccc(OCCO)cc1)C[C@H](O)c1cc(Cl)cc(Cl)c1O	0.927	-1.57	0.437	-0.0205	0.134	-0.0125	0.191	0.205	0.413	1.44
C=CCC(OC(C)=O)[C@@H]1[C@@H](N(Cc2ccc(-c3ccccc3)cc2)C(=O)c2cccc3ccccc23)c2cc(OCCCO)ccc2N1C(=O)Cc1ccc2ccccc2c1 (stereo not given in full)	-0.106	-0.374	-0.304	-0.29	0.842	-0.108	-0.243	-0.225	0.0247	0.528
COc1ccc([Si](C)(C)[C@@H]2[C@@H](CC(=O)N3CCC[C@H]3CO)O[C@]3(C(=O)N(Cc4ccc(N5C(=O)c6cccc7cccc5c67)cc4)c4ccccc43)[C@H]2C)cc1	1.45	-2.25	0.515	0.692	-0.292	-0.0437	0.14	-0.37	1.44	1.82
C=C(CCCC)/C(=C/C[C@@H](OC(C)=O)c1ccc(CO)o1)c1cc(C(=O)OC)ccc1OC	1.45	-1.79	0.26	0.723	0.0443	-0.0758	-0.232	0.141	0.886	1.28
[N-]=[N+]=NCc1ccccc1C[C@@]1(C(=O)N2CCCCC2)N=C(c2ccc(OCCCO)cc2)O[C@@H]1c1ccccc1N=[N+]=[N-]	1.37	-1.04	-0.0573	1.43	0.795	-0.392	-0.284	-0.919	0.209	0.809
COc1ccc([Si](C)(C)[C@@H]2[C@@H](CCn3cc([C@H](O)c4ccccc4)nn3)O[C@]3(C(=O)N(Cc4ccc(N5CCOC5=O)cc4)c4ccccc43)[C@H]2C)cc1	1.11	-2.29	0.846	0.142	-0.488	-0.0179	0.0224	-0.0675	1.74	1.06
CC[C@H]1C2=C3C(CC[C@H]4C(OCc5ccc(F)cc5C(F)(F)F)OC[C@](C)([C@@H]34)N(C(=O)OC(C)(C)C)C2)C2COC(=O)OCC21 (stereo not given in full)	1.34	-2.1	-0.532	2.48	0.911	-0.0297	0.246	-0.712	0.713	0.347
C=C(C(=O)CC[C@H](OC(C)=O)c1cccc(OCCO)c1)C(C)C	-0.521	-1.01	-0.728	-0.765	-0.608	-0.206	-0.117	-0.107	-0.397	1.98
CC(C)N1C(=O)[C@@]2(c3ccc([N+](=O)[O-])cc3)CC(=O)N(C3CCCCC3)[C@@H]2c2ccc(CO)cc21	-0.242	0.711	0.11	-0.561	-0.593	-0.1	-0.0553	-0.305	0.214	0.329
CC=CC(O)C1C=CC2C(=O)N(C)C(=O)C2N1Nc1ccc([N+](=O)[O-])cc1[N+](=O)[O-] (stereo not given)	-0.0226	-0.121	-0.324	-0.086	-0.541	-0.148	0.166	0.0471	-0.345	-0.297
COCCOC(=O)N1C(=O)[C@@]2(c3cc(C#CC4=CCCCC4)ccc31)[C@H](c1ccccc1OCCO)N1[C@H](c3ccccc3)[C@H](c3ccccc3)OC(=O)[C@H]1[C@@H]2C(=O)N1CCc2cc(OC)c(OC)cc2C1	1.33	-1.81	0.336	-0.141	-0.383	-0.121	-0.176	-0.008	0.336	0.761
CN(C)CCCCNC(=O)[C@H]1C[C@H]2C(=O)N[C@@H](CCCCN(C)C)C(=O)N2[C@H]1c1cccc(OCCO)c1	1.41	0.057	1.17	0.477	-0.167	-0.036	-0.203	0.0721	0.752	0.701
CC(C)C(CO)N1C(=O)[C@]2(C)C3C(=O)OCCC/C=C\[C@H]3OC23C=CCN(c2ccc(Cl)cc2)C(=O)[C@@H]13 (stereo not given in full)	0.964	0.344	-1.03	-0.224	-0.193	-0.131	-0.138	0.563	-0.0952	-0.28
O=C(CS)NCCCCCCNC(=O)[C@@H]1C[C@@H]2C(=O)N3CCC[C@H]3C(=O)N2[C@@H]1c1cccc(OCCO)c1	1.41	0.0871	0.289	1.49	0.36	0.206	-0.0866	0.0482	1.41	2.16
O=C1O[C@@H](c2ccccc2)[C@@H](c2ccccc2)N2[C@@H](c3ccc(O)cc3)[C@]3(C(=O)Nc4ccc(C#CC5=CCCCC5)cc43)[C@@H](C(=O)N3CCN(c4ncccn4)CC3)[C@H]12	1.17	-1.9	0.333	1.19	-0.581	-0.0459	0.0756	-0.14	0.951	0.862
O=C1O[C@@H](c2ccccc2)[C@@H](c2ccccc2)N2[C@@H](c3ccccc3OCCO)[C@]3(C(=O)Nc4ccc(C#CC5=CCCCC5)cc43)[C@@H](C(=O)NC[C@H](O)c3ccccc3)[C@H]12	1.35	-3.33	0.556	1.08	0.0728	0.0388	-0.0709	0.0483	0.519	1.31
COC(=O)C[C@H]1O[C@]2(C(=O)N(C)c3ccccc32)[C@@H](C)[C@@H]1[Si](C)(C)c1ccc(C)cc1	1.15	-2.92	0.375	0.196	-0.0787	-0.136	-0.393	-0.121	0.346	0.638
